Activity calls are given as the source filed them. Rule for the calls: active = hit-call score of the fitted dose curve at least 0.9, where 1 is the maximum; inactive = score below 0.9.
Assay: APR_HepG2_NuclearSize_1hr: Apredica 1-hour HepG2 Assay for Nuclear Size (AID 2282670)
Details: high-content imaging, actives raise or lower the signal
Method: APR_HepG2_1hr is a cell-based, multiplexed-readout assay that uses HepG2, a human liver cell line, with measurements taken at 1 hour after chemical dosing in a 384-well plate.APR_HepG2_NuclearSize_1hr is one of 10 assay component(s) measured or calculated from the APR_HepG2_1hr assay. It is designed to make measurements of cell phenotype, a form of morphology reporter, as detected with fluorescence intensity signals by HCS Fluorescent Imaging technology.Data from the assay component APR_HepG2_NuclearSize_1hr was analyzed into 1 assay endpoint. This assay endpoint, APR_HepG2_NuclearSize_1hr, was analyzed with bidirectional fitting relative to DMSO as the negative control and baseline of activity. Using a type of morphology reporter, measures of all nuclear dna for gain or loss-of-signal activity can be used to understand the signaling at the nuclear-level. Furthermore, this assay endpoint can be referred to as a primary readout, because this assay has produced multiple assay endpoints where this one serves a signaling function. To generalize the intended target to other relatable targets, this assay endpoint is annotated to the cell morphology intended target family, where the subfamily is organelle conformation.
Cells were treated with dimethyl sulfoxide (DMSO) as a solvent control at a final concentration of 0.5% v/v or with compounds in DMSO with a resulting final DMSO concentration of 0.5% v/v. Compound treatment was done at concentrations of 0.39, 0.78, 1.56, 3.12, 6.24, 12.5, 25, 50, 100, and 200 uM in duplicate on each plate. Cells were treated with compounds for 1, 24, or 72 hr. Carbonyl […] m-chloro-phenylhydrazone (CCCP) and taxol were used as positive controls for mitochondrial function and cytoskeletal stability, respectively; DMSO served as the negative control for this experiment. Cells were fixed by the direct addition of 50 uL formaldehyde in Hank's Balanced Salt Solution (HBSS) to a final concentration of 3.7%. After incubation in the fixation medium for 30 min at room temperature (293-298 K), cells were rinsed twice with HBSS and treated with cell permeabilization buffer (16 uL of 0.5% Triton X-100) for 10 min at room temperature (293-298 K) before labeling. For mitochondrial membrane potential and mitochondrial measurements, pre-fixed cells were incubated with 50 uL of MitoTracker Red CMXRos (Invitrogen) at a concentration of 250 nM for 30 min before fixation. In the remaining cases, post-fixed cells were labeled by incubation with a multiplexed mixture of primary antibodies in HBSS for 60 min at room temperature (293-298 K) to detect immunoreactivity of c-Jun (1:500), phospho-histone H3 (1:100), phospho-histone H2A.x (1:200), p53 (1:400), alpha-tubulin (1:200) and Hoechst 33342 (2 ug/mL). Cells were labeled for multiplexed imaging on two separate plates: a) Hoechst 33342, MitoTracker Red, phospho-histone H3, and alpha-tubulin, and b) Hoechst 33342, phospho-histone H2A.x, and c-Jun. A final rinse with HBSS (50 uL) was performed before analysis. The primary and secondary antibodies for the proteins were phospho-histone H3 (rabbit anti-phospho-histone H3 and FITC-donkey anti-rabbit IgG), phospho-histone H2A.x (mouse anti-phospho-histone H2A.x and FITC-donkey anti-mouse IgG), c-Jun (rabbit anti-phospho-c-Jun and Cy3-donkey anti-rabbit IgG), p53 (sheep anti-p53 and Cy5-donkey anti-sheep IgG), alpha-tubulin (mouse anti-alpha-tubulin and Cy5-donkey anti-mouse IgG). These antibodies are available as the CellCiphr HepG2 assay kit (Millipore).Digital images of each well were captured using a Cellomics ArrayScan VTI (Thermo Scientific Cellomics) (0.8 NA objective, 0.63x optical coupler, and XF-93 filter set) at 20x magnification. The images were acquired using the autofocus feature of the ArrayScan instrument, which entails the following steps. First, the camera focuses on channel 1 (Hoechst 33342), where nuclei are identified. Second, a Z offset of 1 um is used for capturing mitochondria (MitoTracker Red). […]
In the case of `CNC(=O)N(C)c1nnc(C(C)(C)C)s1`, the outcome is reported as “inactive”.
For `CCOP(=S)(OCC)Oc1nc(Cl)n(C(C)C)n1`, the outcome was “inactive”.
In the case of `O=C(Nc1ccccc1-c1ccc(Cl)cc1)c1cccnc1Cl`, the outcome is reported as “inactive”.
With `CC(C)Oc1cccc(NC(=O)c2ccccc2C(F)(F)F)c1` the outcome was “inactive”.
For `O=c1n(Cl)c(=O)n(Cl)c(=O)n1Cl`, the outcome was “inactive”.
In the case of `O=P(O)(O)CCCl`, the outcome is reported as “inactive”.
For `CCOc1nc(C(Cl)(Cl)Cl)ns1`, the outcome was “inactive”.
For `CCNP(=S)(OC)O/C(C)=C/C(=O)OC(C)C` (stereo not given), the outcome was “inactive”.
In the case of `Cc1nc(N(C)C)nc(OC(=O)N(C)C)c1C`, the outcome is reported as “inactive”.
For `COc1ccc(-c2ccccc2)cc1NNC(=O)OC(C)C`, the outcome was “inactive”.
With `Cc1cnc(C2=NC(C)(C(C)C)C(=O)N2)c(C(=O)O)c1` (stereo not given) the outcome was “inactive”.
In the case of `Nc1cnn(-c2ccccc2)c(=O)c1Cl`, the outcome is reported as “inactive”.
With `COc1cc(Cl)c(OC)cc1Cl` the outcome was “inactive”.
In the case of `N#CN=C1SCCN1Cc1ccc(Cl)nc1`, the outcome is reported as “inactive”.
For `COP(=O)(OC)O/C(C)=C/C(=O)N(C)C`, the outcome was “inactive”.
With `Cc1c(COC(=O)[C@@H]2[C@H](/C=C(\Cl)C(F)(F)F)C2(C)C)cccc1-c1ccccc1` the outcome was “inactive”.
For `C=C(C)CN(CC)c1c([N+](=O)[O-])cc(C(F)(F)F)cc1[N+](=O)[O-]`, the outcome was “inactive”.
In the case of `CCCC(=NOCC)C1=C(O)CC(CC(C)SCC)CC1=O` (stereo not given), the outcome is reported as “inactive”.
For `N#Cc1c(Cl)cccc1Cl`, the outcome was “inactive”.
In the case of `Cc1ccc(N=CN(C)C=Nc2ccc(C)cc2C)c(C)c1`, the outcome is reported as “inactive”.
In the case of `COCC(C)N(C(=O)CCl)c1c(C)csc1C` (stereo not given), the outcome is reported as “inactive”.
With `CCOc1nc(F)cc2nc(S(=O)(=O)Nc3c(Cl)cccc3Cl)nn12` the outcome was “inactive”.
In the case of `CCSC(=O)N1CCCCCC1`, the outcome is reported as “inactive”.
With `CCOc1cc(C(C)(C)C)ccc1C1COC(c2c(F)cccc2F)=N1` (stereo not given) the outcome was “inactive”.
In the case of `COCc1cnc(C2=NC(C)(C(C)C)C(=O)N2)c(C(=O)O)c1` (stereo not given), the outcome is reported as “inactive”.
With `CN=C=S` the outcome was “inactive”.
For `CC1(C)C(C(=O)OC(C#N)c2cccc(Oc3ccccc3)c2)C1(C)C` (stereo not given), the outcome was “inactive”.
With `COC(=O)N(C(=O)N1CO[C@@]2(C(=O)OC)Cc3cc(Cl)ccc3C2=N1)c1ccc(OC(F)(F)F)cc1` the outcome was “inactive”.
In the case of `CSC(=O)c1c(C(F)F)nc(C(F)(F)F)c(C(=O)SC)c1CC(C)C`, the outcome is reported as “inactive”.
For `CC(C)C1(C)N=C(c2ncccc2C(=O)O)NC1=O` (stereo not given), the outcome was “inactive”.
In the case of `COc1cc(OC)nc(NC(=O)NS(=O)(=O)c2ncccc2OCC(F)(F)F)n1`, the outcome is reported as “inactive”.
For `Clc1cccc(C(Cl)(Cl)Cl)n1`, the outcome was “inactive”.
For `COCC(=O)N(c1c(C)cccc1C)C(C)C(=O)OC` (stereo not given), the outcome was “inactive”.
With `CCOC(=O)C(C)OC(=O)c1cc(Oc2ccc(C(F)(F)F)cc2Cl)ccc1[N+](=O)[O-]` (stereo not given) the outcome was “inactive”.
In the case of `Nc1c(Cl)c(Cl)nc(C(=O)O)c1Cl`, the outcome is reported as “inactive”.
In the case of `COP(=S)(OC)SCn1nnc2ccccc2c1=O`, the outcome is reported as “inactive”.
For `COC(=O)NC(=S)Nc1ccccc1NC(=S)NC(=O)OC`, the outcome was “inactive”.
For `CC(C)Nc1nc(Cl)nc(NC(C)C)n1`, the outcome was “inactive”.
In the case of `CCCCOCN(C(=O)CCl)c1c(CC)cccc1CC`, the outcome is reported as “inactive”.
With `CCNC(=O)NC(=O)C(C#N)=NOC` the outcome was “inactive”.

— PubChem BioAssay (EPA / NIEHS)
